# Rows were chosen to be rich in hits. Some 19% of all compounds tested hit in one or more screens of this group.
# HT1080NT lethal – kills 2HG-producing HT-1080-NT fibrosarcoma cells | HT-1080-NT fibrosarcoma viability, CellTiter-Glo ATP luminescence, 48 h | Potency, µM (series often up to 46.1 µM), hits mostly cytotoxic | 360,000 compounds, 1.6% hits | AID 686970;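 further: NT is the 2HG producing partner of a matched IDH1 knockdown line; nearly all actives have a fitted effect of over 55% in size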
#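 HT-1080-NT fibrosarcoma cells (2HG-overproducing), 750 cells/well in RPMI with 5% FBS, dosed after 2 h and incubated 48 h at 37C. CellTiter-Glo luminescence normalized to DMSO and no-cell wells; concentration-response curves fitted and classed.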
# KB-V1 cytotox – KB-V1 MDR subline cytotoxicity; KB-V1 MDR cells viability, CellTiter-Glo, 72 h; Potency, µM (series often up to 46.1 µM), usual class: cytotoxic; 400,000 compounds, 3.4% hits; AID 1347076; further: nearly all actives have a fitted effect of over 60% in size
#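 In this primary screen, KB-V1 cells overexpressing P-gp are incubated with library compounds (lowest to highest concentration) for 72 h at 37 degrees C before a luminescent ATP viability read.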
# TDP1 cell CPT – DT40-hTDP1 cell growth loss with CPT; chicken DT40 Tdp1-/-;hTDP1 cells + 20 nM CPT, ATP luminescence, 48 h; Potency, µM (highest dose often 46.2 µM), hits mostly inhibitors; 420,000 compounds, 12% hits; further: nearly all actives have a fitted effect of over 55% in size
#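 Chicken DT40 Tdp1-/- cells stably complemented with human TDP1 were seeded at 400 cells/well in medium containing 20 nM camptothecin, exposed to pin-transferred compounds, and grown at 37 °C for at least 48 hr. Viability was read as ATP luminescence.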
# HT1080 IDH1KD tx – kills HT-1080 cells with IDH1 knockdown | AID 686971 | HT-1080 IDH1 knockdown viability, ATP luminescence, 48 h | Potency, µM (titrated, usually from 46.1 µM), most hits filed as cytotoxic | 360,000 compounds, 2% hits
#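 IDH1KD HT-1080 cells, 750/well, RPMI + 5% FBS; compound pinned after 2 h settling; 48 h, 37 °C; CellTiter-Glo luminescence; % activity normalised to DMSO and no-cell wells; curves fitted, classed by r2 and efficacy.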
# KB-3-1 cytotox – KB-3-1 parental cell cytotoxicity | KB-3-1 viability, CellTiter-Glo ATP luminescence, 72 h | Potency, µM (top dose mostly 46.1 µM), most hits filed as cytotoxic | 400,000 compounds, 1.4% hits; further: nearly all actives have a fitted effect of over 60% in size
#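 Viability of parental KB-3-1 cells, measured by CellTiter-Glo luminescence, followed a 72 h incubation at 37 °C with pinned compounds in phenol-red-free DMEM containing 10% FBS.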
# TDP1 cell noCPT – qHTS for Inhibitors of human tyrosyl-DNA phosphodiesterase 1 (TDP1): qHTS in cells in absence of CPT; 420,000 compounds, 15% hits; Potency, µM (titrated, usually from 46.2 µM), usual class: inhibitors; DT40 Tdp1-/- hTDP1 cells, no CPT, ATP luminescence, 48 h; further: nearly all actives have a fitted effect of over 55% in size
#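 Chicken DT40 Tdp1-/- cells stably complemented with human TDP1 were seeded at 400 cells/well with DMSO in place of 20 nM camptothecin. After compound pinning, cells grew at least 48 hr at 37 °C; viability read by CellTiter-Glo luminescence.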
# Hits are given with their value; . = inactive; ? = inconclusive; / = no result shown; [ ] = remark or other dose. The call rests on the fitted dose curve; in most records, active means well fitted curve in the direction sought with a large enough effect; inconclusive means small, poorly fitted or top-dose-only effect, or another doubt; inactive means no such curve, though single readings can be large; an effect the other way counts as inactive or inconclusive.
SMILES,HT1080NT lethal,KB-V1 cytotox,TDP1 cell CPT,HT1080 IDH1KD tx,KB-3-1 cytotox,TDP1 cell noCPT
CCOC(=O)C1CCCN(C(=O)CNS(=O)(=O)c2ccc(Br)s2)C1 (centres undefined),.,21µM,.,.,.,.
COc1ccc(-c2[nH]ncc2N=Nc2cc(C)cc(C)c2)cc1,18.4µM,?,0.206µM,20.6µM,?,10.3µM
Cc1cccc(OCCC(=O)NCC(c2ccco2)N2CCCCC2)c1 (centres undefined),.,.,.,.,.,.
COc1cccc(-n2cc(C(=O)Nc3cccc(C(F)(F)F)c3)c3ccccc3c2=O)c1,/,/,16.4µM,/,/,?
COc1ccc(Nc2cc(NCCCO)c([N+](=O)[O-])c3nonc23)cc1,.,.,.,.,.,.
C#CCOCCOCCOCCNc1nc(N2CCN(C(=O)CCCCCCCCCCNC(=O)[C@@H](CCC(=O)O)n3cc(CCCCCN)nn3)CC2)nc(N2CCN(C(=O)CCCCCCCCCCNC(=O)[C@H](CCCCN)n3cc(C[C@@H](C)CC)nn3)CC2)n1,?,.,?,?,.,?
C(#Cc1ccc(C#CCN2CCOCC2)cc1)CN1CCOCC1,.,18µM,.,.,.,.
Cc1ccc(S(=O)(=O)NCCC(=O)Nc2cc(S(=O)(=O)N(C)C)ccc2C)cc1C,.,.,.,.,.,16µM
Cc1ccc2c(c1C)NC(=O)C2(O)CC(=O)c1ccc2c(c1)OCO2 (centres undefined),.,?,.,.,.,.
Cc1ccc(NCC(=O)N/N=C\c2ccc([N+](=O)[O-])o2)cc1,?,?,13µM,.[9.24 µM],.,18µM
COc1cc(CNc2ncnc3c2[nH]c2ccc(C)cc23)cc(OC)c1,.,?,?,.,.,21µM
O=C(NC1CCCc2ccccc21)C1CCN(c2nnc(-n3cccc3)s2)CC1 (centres undefined),.,?,23.1µM,.,.,?
Cc1cc(C)c2nc(NC(=O)c3ccc(S(=O)(=O)N4CCc5ccccc54)cc3)sc2c1,/,/,.,/,/,.
O=c1[nH]c2ccccc2n1CCCSCCCn1c(=O)[nH]c2ccccc21,.,18µM,?,.,21µM,?
CCOc1cc2[nH]c(=S)n(CCCN3CCOCC3)c(=O)c2cc1OCC,.,?,?,.,.,?
Cc1cc(=O)n(Cc2ccccc2)c2ccccc12,.,.,?,.,.,?
Cc1ccc(Cl)cc1NC(=O)c1oc2ccc(S(=O)(=O)N3CCC4(CC3)OCCO4)cc2c1C,/,/,.,/,/,.
Cc1nonc1NC(=O)CSc1nc(C2CCCCC2)nc2ccccc12,.,.,29µM,.,.,23µM
O=C(Oc1ccc(Br)cc1C(=O)/C=C/c1ccccc1F)c1ccco1,?,.,20.6µM,?,.,16.4µM
O=C(COc1ccc(S(=O)(=O)N2CCOCC2)cc1)Nc1cccc([N+](=O)[O-])c1,.,.,.,.,.,.
C=CCN1CN(S(=O)(=O)c2cccc(Cl)c2)c2nc3ccccc3nc21,.,.,?,.,.,?
C[C@@H]1CN([C@H](C)CO)C(=O)Cc2cc(NS(=O)(=O)c3cn(C)cn3)ccc2O[C@H]1CN(C)S(=O)(=O)c1ccc(Cl)cc1,.,.,.,.,.,.
COC(=O)C(=NNc1c(C)n(C)n(-c2ccccc2)c1=O)C(=O)OC,?,.,.,.,.,.
COC(=O)[C@@]12CCCCN1[C@H](c1ccc(SC3CCCCC3)cc1)[C@H]1C(=O)N(C)C(=O)[C@H]12,.,.,?,.,?,16.4µM
Cc1ccc(C(=O)NC(=S)NCc2ccccc2)cc1Br,.,.,?,.,.,?
SMILES,HT1080NT lethal,KB-V1 cytotox,TDP1 cell CPT,HT1080 IDH1KD tx,KB-3-1 cytotox,TDP1 cell noCPT
Cc1ccc2c(c1)c(=O)c1ccccc1n2CCCC(=O)Nc1ccc(F)cc1F,/,.,.,/,.,?
C[N+]1(CC(=O)c2ccc(Br)cc2)CCOCC1,/,.,.,/,.,.
COc1ccc(NC(=O)CCS(=O)(=O)c2nc(-c3ccc4c(c3)OCO4)cc(C(F)(F)F)n2)c(OC)c1,/,.,?,/,.,?
COc1cc(NC(=O)CCc2c(C)nc3cc(-c4ccccc4)nn3c2C)cc(OC)c1OC,/,.,?,/,.,21µM
COc1ccc(OCCCCc2c(C)n[nH]c2C)cc1,.,.,23.1µM,.,.,?
COc1ccc(NC2CCCN(C(=O)COc3ccc(Cl)cc3C)C2)cc1OC (centres undefined),.,7.31µM,23.1µM,.,.,25.9µM
CCCCn1c(SCC(=O)Nc2ccc3c(c2)OCO3)nc2c1c(=O)n(C)c(=O)n2C,.,5.8µM,16.4µM,.,20.6µM,?
COc1cccc(NC(=O)CCCn2c(=O)c3cccn3c3cccnc32)c1,/,/,?,/,/,20.6µM
Cc1nc2ccccc2c2nc3ccccc3n12,?,.,?,.,.,20.6µM
C#CCN(CC(=O)OCC)S(=O)(=O)CCNC1CC1,.,.,.,.,.,.
CCCOc1cccc(C(=O)N(Cc2ccccc2)C2CCS(=O)(=O)C2)c1 (centres undefined),.,?,.,.,.,?
CCNC(=O)C1CCN(Cc2cc3ccccc3n2Cc2ccc(C)cc2)CC1,/,.,23µM,/,.,21µM
Cc1ccc(NCc2nc3ccccc3n2CCOc2ccccc2C)cc1,/,.,?,/,?,?
Cc1nn(Cc2ccc(Br)cc2)c(C)c1NC(=O)c1nn(C)cc1Cl,.,?,?,.,.,18µM
CC[C@]12c3[nH]c4ccccc4c3CCN1C(=O)C(CC(=O)NCc1cccc(C(F)(F)F)c1)C[C@@H]2C(=O)N1CCN(C(=O)c2ccco2)CC1 (some centres undefined),.,.,18µM,?,.,?
CCCn1c(=O)c(C(=O)NCc2ccccc2)c(O)c2ccccc21,.,.,?,.,.,?
COCCn1c(SCC(=O)Nc2cc(C)on2)nc2cc(Cl)ccc2c1=O,.,?,.,.,.,?
Cc1cc(/C=C/c2ccccc2)nc2ccccc12,/,?,?,/,.,10µM
Cc1ccc(Cl)cc1N1CCN(C(=O)c2nn(C)c3c2CS(=O)(=O)c2ccccc2-3)CC1,/,?,21µM,/,.,12µM
CCN(CC)C1=N/C(=C\c2ccc(OC)cc2)C(=O)N1c1ccccc1,.,8.2µM,.,.,.,?
O=C(N/N=C/C1=C(N2CCOCC2)C(=C\c2ccccc2)/CC1)Nc1ccccc1,?,.,12µM,7.3µM,.,8.2µM
CCOC(=O)C1=C(C)NC2=C(C(=O)c3ccccc32)C1c1cccnc1 (centres undefined),.,.,?,.,.,?
CC(C)OCCCNC(=O)Nc1cccc2ccccc12,.,.,.,.,.,.

# Bioassay records deposited in PubChem BioAssay by National Center for Advancing Translational Sciences (NCATS).
